Screening data as filed in PubChem.
Compounds with a hit are over-represented: about 5.4% of the library has one in this group of screens.
SMARCA2 act = SMARCA2 (BRM) function activators, primary screen, cell-based, luminescence, high throughput. MG213 cells, MMTV-luciferase reporter, dexamethasone, overnight. actives 1% (n = 370,000). activation, % at 9.1 µM. AID 652017, 2013; in the data active = activation above about 7.8%;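 note: 0% = vehicle wells and 100% = reference activator wells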
JMJD2C inh = inhibitors of GASC-1 histone demethylase, primary screen, biochemical, fluorescence, DELFIA europium; inhibition, % at 2.35 µM; GST-JMJD2C(1-420) H3K9me3 demethylation; actives 0.069% (n = 330,000); AID 2099, 2009; Lysine-specific demethylase 4C (Homo sapiens), Q9H3R0;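 active = more than half of a compound's replicate wells show inhibition beyond 50%, single wells judged on their own value; inconclusive = some, but no more than half, of replicates pass 50% inhibition; inactive = no replicate passes 50% inhibition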;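 note: signal counts dimethyl H3K9 product captured on neutravidin plate; 0% = median of DMSO wells and 100% = 0.3 times that DMSO median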
Target sequence (Q9H3R0 1-420 limits assumed): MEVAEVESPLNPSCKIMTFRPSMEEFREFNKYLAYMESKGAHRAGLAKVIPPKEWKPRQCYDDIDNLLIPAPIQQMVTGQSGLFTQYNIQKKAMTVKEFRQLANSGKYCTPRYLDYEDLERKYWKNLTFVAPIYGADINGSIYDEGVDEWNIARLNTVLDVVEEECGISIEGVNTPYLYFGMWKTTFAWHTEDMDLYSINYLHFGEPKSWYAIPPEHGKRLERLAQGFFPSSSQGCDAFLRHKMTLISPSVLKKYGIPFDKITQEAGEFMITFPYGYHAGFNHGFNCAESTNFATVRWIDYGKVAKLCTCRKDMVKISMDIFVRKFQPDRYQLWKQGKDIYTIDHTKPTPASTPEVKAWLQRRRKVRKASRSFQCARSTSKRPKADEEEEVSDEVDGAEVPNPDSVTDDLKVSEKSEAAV
M18AAP inhibitor = PfM18AAP inhibitors, malaria aminopeptidase, primary screen, biochemical, QFRET, recombinant enzyme. actives 1.2% (n = 290,000). AID 1822, 2009. H-Glu-NHMec fluorogenic cleavage. M18 aspartyl aminopeptidase (Plasmodium falciparum 3D7). inhibition, % at 7.35 µM;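 active = inhibition above the campaign mean inhibition over all tested compounds plus 3 SD, cut at about 28% in these data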;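 note: 0% = plate median of test compound wells and 100% = 2 mM ZnCl2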
Granule exo inh = LAMP-1 surface exposure blockers, TALL-104 cells – cell-based, flow cytometry, MLPCN library, primary screen; TALL-104 LAMP-1 surface exposure; cells stimulated with thapsigargin and PMA; inhibition, % at 10 µM; actives 0.66% (n = 360,000);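 active = inhibition above about 55%, limit read from the data; inconclusive = no clear call, values can overlap the other calls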
ALR H2O2 inh = inhibitors of human ALR sulfhydryl oxidase, primary screen, biochemical, H2O2 detection, HRP-luminol luminescence, single point | inhibition, % (concentration not given with the values) | actives 3.8% (n = 290,000) | purified ALR, DTT oxidation | FAD-linked sulfhydryl oxidase ALR (Homo sapiens), P55789;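 active = mean replicate inhibition above about 79%, with every replicate also reaching it, limit read from the data; inconclusive = only one of the two criteria met; inactive = mean below limit and not every replicate reaching it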
Target sequence (P55789 whole entry, looked up): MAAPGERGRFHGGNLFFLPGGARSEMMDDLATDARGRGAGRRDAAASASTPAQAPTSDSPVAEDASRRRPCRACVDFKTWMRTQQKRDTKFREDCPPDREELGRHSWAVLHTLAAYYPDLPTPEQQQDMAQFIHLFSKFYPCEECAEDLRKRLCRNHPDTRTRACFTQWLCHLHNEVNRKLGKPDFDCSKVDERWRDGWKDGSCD
MIN6 prolif = inducers of MIN6 beta-cell proliferation, primary screen, ATP luminescence, uHTS. actives 0.29% (n = 330,000). AID 2380, 2010. proliferation, % at 10 µM. MIN6 cells proliferation, ATPlite luminescence, 48 h; cells starved in 0.2% serum; 100% = growth in 10% serum;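 active = compounds whose signal lies at least 3.5 SD above the mean of all wells on their plate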;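 note: 0% = DMSO-treated cells in low-serum medium and 100% = 10% serum control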
An asterisk follows results filed as active; ? = inconclusive; / = not tested or not shown.

SMILES | SMARCA2 act | JMJD2C inh | M18AAP inhibitor | Granule exo inh | ALR H2O2 inh | MIN6 prolif
CC1(C)CNc2cc(N)ccc2S1 | -6 | -1 | 3 | 2 | 84* | -3
CC/C(=N\O)c1ccc(OC)c(OC)c1 | 1 | 1 | -3 | 3 | 1 | 3
c1cncc(Oc2ccc(NCCc3c[nH]c4ccccc34)cc2)c1 | -3 | / | / | / | / | /
CC(NC(=O)CSc1n[nH]c(N)n1)c1ccccc1 (configuration not stated) | -1 | 4 | -5 | -2 | / | 0
CCn1c(SCC(=O)Nc2ccc3[nH]c(=O)[nH]c3c2)nc2ccccc21 | -3 | 7 | / | 7 | 99* | 1
CCOC(=O)N1CCN(C(=O)CSCC(=O)Nc2nc(-c3cccs3)cs2)CC1 | -6 | 10 | 2 | -2 | 90* | -4
COc1cc2c(=O)n(CCCN3CCOCC3)c(=S)[nH]c2c(OC)c1OC | -2 | -11 | 4 | 1 | 95* | 1
Cc1sc2nc(CSCC(=O)NC(C)(C)C)[nH]c(=O)c2c1C | -2 | -4 | 5 | -1 | 99* | -4
CCCCCCCCOC(=O)c1c(CSC(=N)N)n(C)c2cc(Br)c(OC(C)=O)cc12 | 3 | 2 | 0 | 72* | 69 | -3
O=C(c1ccccc1)C12COc3ccccc3C1ON=C2c1ccccc1 (configuration not stated) | -4 | / | / | / | / | /
CC1Cc2nc(SCC(=O)Nc3ccc(F)cc3)n(C)c(=O)c2S1 (configuration not stated) | 0 | 9 | 2 | -3 | 98* | 3
Cc1[nH]c2ccccc2c1SCCN | 6 | 5 | -5 | 17 | 10 | -5
Cc1nc(S/C(=C/c2ccc(-c3ccc(C(=O)O)cc3)o2)C(=O)O)n[nH]1 | -2 | 9 | 22 | 0 | / | -3
COc1cccc(Cn2cc(COC(=O)N3CCOCC3)nn2)c1 | -1 | / | / | / | / | /
Cc1cc(N2CCN(C)CC2)nc2ccc(NC(=S)NCCN3CCc4ccccc4C3)cc12 | 7.9* | 7 | 3 | 10 | -77 | -6
CCOC(=O)CSc1nc2sc3c(c2c(=O)n1-c1ccccc1)CCN(C)C3 | 2 | 0 | 8 | -6 | 100* | 3
Cc1ccc(CNC(=O)CS(=O)Cc2nc(-c3ccccc3Cl)oc2C)cc1 (configuration not stated) | 3 | 0 | 2 | -8 | 95* | 3
CCOc1c(O)ccc(C2NC(=O)N(C)C(C)=C2C(=O)OC)c1[N+](=O)[O-] (configuration not stated) | 2 | -7 | 10 | -3 | 89* | -1
COc1cc(/C=C2\C(=O)NN(c3ccccc3)C2=O)cc([N+](=O)[O-])c1O | 5 | 4 | 8 | 0 | 98* | 1
CC1(C(=O)Nc2cnc3ccccc3c2)CCN1Cc1ccc(-c2ccccc2)o1 (configuration not stated) | 0 | / | / | ? | / | /
COc1ccccc1NC(=O)CSc1nncn1-c1ccccc1 | 3 | -3 | -8 | -2 | 98* | -3
CCCCCCCCN1C(=O)[C@@H](CC(=O)NCCCOCCCC)C[C@@]2(C(=O)OC)C1=C[C@H](COCc1ccccc1)O[C@@H]2C | 0 | / | / | / | / | /
Cc1cnc(NC(=O)CSC(=S)N2CCOCC2)s1 | 1 | 3 | 1 | -6 | 97* | -1
COc1ccc(Cn2ccc3ccc(-c4ccc5ccn(C(=O)c6ccc(C)cc6)c5c4)cc32)cc1 | 0 | / | / | / | / | /
CCC1CCCCN1C(=O)Cn1c(=O)oc2ccccc21 (configuration not stated) | -3 | 6 | 29* | 1 | -11 | 0
SMILES | SMARCA2 act | JMJD2C inh | M18AAP inhibitor | Granule exo inh | ALR H2O2 inh | MIN6 prolif
CCOC(=O)c1ccc2[nH]c3c(c2c1)CCCC3O (configuration not stated) | 0 | -8 | 3 | 11 | -2 | 0
Oc1c(C(c2cccs2)N2CCN(c3ccccc3)CC2)sc2ncnn12 (configuration not stated) | -2 | 5 | 17 | 8 | 97* | 9
COc1ccc(NC(=O)c2ccc(-c3c(C)noc3C)c3ccoc23)cc1 | -2 | / | / | 0 | / | /
O=C(NNC(=S)Nc1ccccc1)c1ccc2ncccc2c1 | 5 | 1 | 9 | 2 | 78* | -1
COC(=O)C[C@@H]1CC[C@H]2[C@H](COc3ccc(NC(=O)C4CCC4)cc3C(=O)N2C)O1 | -4 | / | / | / | / | /
Cc1cccc(NC(=S)N/N=C/c2ccc([N+](=O)[O-])s2)c1 | -7 | -8 | 14 | 2 | -29 | -3
CCCCCCCCCCCCCCCC[n+]1cccc2ccccc21 | -11 | 0 | 2 | 40 | 4 | -3
COc1ccccc1-n1c(SCC(=O)Nc2ccc(Br)cc2)nc(O)cc1=O | 0 | 8 | -3 | 1 | 99* | -2
C#CCNC(=O)C[C@@H]1C(=O)N2CCCC3=C2[C@@]1(C(=O)OCC)CCC3 | -2 | / | / | / | / | /
COc1cc(/C=C2/C(=O)N(c3ccc(C)c(C)c3)N=C2C)cc([N+](=O)[O-])c1O | -3 | -5 | 10 | -3 | 45 | -2
CCOP(=O)(OCC)C(C#N)=C1SCN(c2ccccc2)CS1 | -3 | -8 | 8 | 2 | 99* | -3
Nc1[nH]c(C(=O)c2ccccc2)c(-c2ccc(Cl)c(F)c2)c1C(=O)NCCc1c[nH]c2ccccc12 | -2 | / | / | 0 | / | /
CNc1nnc(-c2ccc(N(C)C)cc2)s1 | 4 | 8 | 7 | -1 | 100* | -5
CC(C)CNC(=O)OCc1cn(Cc2ccc(C(F)(F)F)cc2)nn1 | -1 | / | / | / | / | /
Cc1ccc(SCc2c(C#N)c3ccccc3n2C)cc1 | 0 | -8 | -10 | -2 | 99* | -1
COc1cccc(S(=O)(=O)N(C)C[C@@H]2Oc3ncc(Br)cc3C(=O)N([C@H](C)CO)C[C@@H]2C)c1 | -1 | / | / | / | / | /
CCOC(=O)N1CCN(c2c(NCCCN(CC)c3cccc(C)c3)c(=O)c2=O)CC1 | 1 | -4 | -5 | -2 | 99* | -2
Cc1cc(NC(=O)CSc2c[nH]c3ccccc23)no1 | -3 | -4 | 0 | 4 | 99* | 1
COc1cc(/C=N/NC(=O)c2ccc(=O)[nH]n2)ccc1O | 2 | -3 | 2 | -5 | 99* | 0.0*
Cc1cc(C)cc(NC(=O)CSc2nc3[nH]c(=O)cc(O)c3s2)c1 | -1 | -14 | 0 | -5 | 98* | 3
Cc1ccc(NC2CCCN(C(=O)CN3C(=O)CSC3=O)C2)cc1C (configuration not stated) | -1 | 6 | 12 | 10 | 99* | -1
O=C(N/N=C/c1ccc(O)cc1)c1cc(C2CC2)[nH]n1 | 0 | 15 | 8 | -1 | 99* | -2
O=C(Nc1nnc(-c2ccc3c(c2)CCCC3)o1)c1c(F)cccc1F | -4 | 3 | -18 | -3 | 95* | -5
COc1ccc(/C=N/Nc2ccc([N+](=O)[O-])cc2)cc1Cn1cc([N+](=O)[O-])cn1 | 3 | 0 | 11 | 1 | 5 | -1
Cc1nc2cc(C(=O)N3CCN(C(=O)OCc4ccccc4)CC3)ccc2n1C1CCCC1 | 2 | / | / | / | / | /
COc1ccccc1N/N=C/c1ccc2c(c1)OCO2 | -6 | -6 | 31* | 2 | 6 | -2
